GALR2 ag = activates the human galanin receptor 2. O43603. GALR2-expressing cells, agonist activation read-out. activation, % (no concentration beside the values). 140,000 compounds, 0.48% hits. AID 803; in the data active means activation above about 5%, passing the limit was not always enough;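 further: 0% = vehicle buffer wells and 100% = reference agonist at full effect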
Target sequence (O43603 whole entry, looked up): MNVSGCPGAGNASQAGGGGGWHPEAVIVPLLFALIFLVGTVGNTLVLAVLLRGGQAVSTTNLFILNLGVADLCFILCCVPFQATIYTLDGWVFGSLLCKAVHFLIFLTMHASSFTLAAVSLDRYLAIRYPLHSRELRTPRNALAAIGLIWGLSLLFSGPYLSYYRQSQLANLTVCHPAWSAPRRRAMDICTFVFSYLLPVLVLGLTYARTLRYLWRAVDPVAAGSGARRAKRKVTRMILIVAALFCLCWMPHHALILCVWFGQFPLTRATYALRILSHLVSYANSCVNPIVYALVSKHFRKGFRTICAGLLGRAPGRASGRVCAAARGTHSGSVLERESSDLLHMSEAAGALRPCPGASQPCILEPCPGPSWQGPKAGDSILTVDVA
GALR2 antag = GALR2 (human) receptor antagonism; O43603; GALR2-expressing cells, antagonist mode; inhibition, % at 4 µM; 140,000 compounds, 0.39% hits; AID 828;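 further: cells stimulated with galanin 1-16 at roughly its EC80; 0% = agonist challenge control and 100% = basal control without agonist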
S1P2 antag = antagonists of human S1P2 receptor; O95136; cell-based S1P2 antagonist assay, inhibition at 5 uM; inhibition, % at 5 µM; 97,000 compounds, 0.21% hits; AID 736; in the data active means inhibition above about 45%;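 further: CRE beta-lactamase reporter cells expressing human S1P2 stimulated with S1P; 0% = agonist at EC80 alone and 100% = agonist plus reference antagonist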
Target sequence (O95136 whole entry, looked up): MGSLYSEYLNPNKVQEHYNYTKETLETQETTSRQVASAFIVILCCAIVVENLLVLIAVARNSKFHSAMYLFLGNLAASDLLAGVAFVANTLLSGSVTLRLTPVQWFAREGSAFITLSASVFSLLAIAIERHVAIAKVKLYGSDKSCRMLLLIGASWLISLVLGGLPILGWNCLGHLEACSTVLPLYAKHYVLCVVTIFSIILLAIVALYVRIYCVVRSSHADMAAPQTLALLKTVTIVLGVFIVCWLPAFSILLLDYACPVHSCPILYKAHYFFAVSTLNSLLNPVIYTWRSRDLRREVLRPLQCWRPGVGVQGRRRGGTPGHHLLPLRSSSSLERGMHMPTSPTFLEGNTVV
Phagocytosis inh = inhibitors of macrophage phagocytosis; J774A.1 macrophage IgG-bead phagocytosis, imaging; inhibition, % at 5 µM; 110,000 compounds, 0.07% hits; AID 1029;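 active means inhibition above the mean of the plate negative controls plus 5 SD, cut at about 13% in these data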;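 further: phagocytic index as fraction of beads internalized from green versus red external bead signal; plate controls were DMSO negative control for no effect and cytochalasin-D positive control for full effect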
Candida biofilm = kills Candida albicans biofilms | 85,000 compounds, 0.14% hits | AID 834 | inhibition, % at 6 µM | C. albicans biofilm + clotrimazole, Alamar Blue;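 active means inhibition above 20%; inactive means inhibition below 20%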;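 further: preformed 24 hr biofilms exposed to compound for 48 hr; 0% = biofilm without compound and 100% = blank killed by clotrimazole plus chlorhexidine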
S1P2 agonist = activates the human S1P2 receptor; activation, % at 4.5 µM; 97,000 compounds, 0.46% hits; S1P2-expressing cell line, agonist reporter read-out; AID 729; in the data active means activation above about 16%;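 further: 0% = vehicle low control and 100% = maximal reference agonist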
GALR2 ant conf = confirmation of human galanin receptor 2 (GALR2) antagonists. shares compounds with GALR2 antag. GALR2-expressing cells, antagonist mode, inhibition. inhibition, % at 4 µM. 480 compounds, 60% hits. AID 866;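 further: cells stimulated with galanin at about its EC80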
BLA inhib ctr = beta-lactamase inhibition, GALR2 counterscreen; shares compounds with GALR2 antag; CHO NFAT-BLA reporter, beta-lactamase FRET, thapsigargin-stimulated; inhibition, % at 4.2 µM; 480 compounds, 36% hits; AID 867;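 active means inhibition above the mean inhibition across tested compounds plus 3 SD, cut at about 27% in these data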;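 further: 0% = 500 nM thapsigargin stimulated wells and 100% = unstimulated BSA only wells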
* hit, by the source's call; / = no result shown. Only some compounds are listed: those with a hit (about 1.3% of all), similar ones and a draw of the others. Unless noted, no stated cut-off is given here; in the data, active means inhibition above about 27%; inactive means the rest.

SMILES	GALR2 ag	GALR2 antag	S1P2 antag	Phagocytosis inh	Candida biofilm	S1P2 agonist	GALR2 ant conf	BLA inhib ctr
S=C(NCCc1ccccc1)NC1CCCCCC1	-0.8	-2.4	20.2	-0.4	/	-4.8	/	/
Clc1ccc(CSc2nnc3ccccn23)c(Cl)c1	-0.9	-11.9	/	-9.8	/	/	/	/
O=C(OCn1ncc(Br)c(Br)c1=O)c1ccccc1Cl	-3.2	79.1*	51.3*	-0.8	3.5	-5.4	94.5*	97.3*
CCOC(=O)N1CCN(C(=O)c2ccc(NC(C)=O)cc2)CC1	-1.4	9.0	10.8	/	0.4	-10.6	/	/
COc1ccc(C(=O)C(CN2CCOCC2)c2ccccc2)cc1 (stereo not drawn)	-1.4	19.9	-0.4	-0.6	5.2	-1.5	/	/
Cc1ccc(NC(=O)CN2C(=O)NC3(CCc4ccccc43)C2=O)cc1Cl (stereo not drawn)	-3.7	28.4*	16.4	/	/	-5.7	3.6	-0.9
CC(=O)COc1cc(C)cc2oc(=O)c(C)c(C)c12	0.8	-11.0	-4.8	3.4	6.3	-3.0	/	/
NNC(=S)NCc1ccc2c(c1)OCO2	-0.9	2.5	/	-7.9	/	/	/	/
O=C(CCn1c(=S)[nH]c2cc3c(cc2c1=O)OCO3)N1CCN(c2ccccn2)CC1	/	/	/	/	-3.8	/	/	/
COC(=O)c1ccccc1NC(=O)C(C)NS(=O)(=O)c1ccc(OC)cc1 (stereo not drawn)	-2.8	3.6	-13.9	-0.2	8.3	-7.2	/	/
Cc1nn(CC(O)Cn2c3c(c4ccccc42)CCN(C)C3=O)c(C)c1Br (stereo not drawn)	-1.3	0.3	2.1	-0.8	3.8	-7.1	/	/
COc1ccc2cc3c(N)nn(C(=O)Cc4ccccc4OC)c3nc2c1	-3.5	-6.9	10.7	-0.5	-10.1	-4.0	/	/
O=C1/C(=C/c2cccnc2)CCC/C1=C\c1cccnc1	-1.2	22.6	/	-3.2	/	/	/	/
Cc1cccc(-c2nnn3c2nc(NCCc2ccc(S(N)(=O)=O)cc2)c2ccccc23)c1	3.8	17.6	/	0.4	/	/	/	/
CCn1c(=S)[nH]c2cc(S(=O)(=O)N3CCCCC3)ccc21	-2.2	3.6	10.2	-3.1	/	-3.5	/	/
CNC(=S)N(CCc1ccc(OC)c(OC)c1)Cc1cc2c(C)cc(C)cc2[nH]c1=O	-1.1	1.2	/	-10.2	/	/	/	/
O=C(c1ccc(S(=O)(=O)c2ccc(F)cc2)c([N+](=O)[O-])c1)N1CCCCCC1	-0.6	30.7*	/	-5.9	/	/	37.4*	14.5
CCN(CC)c1ncnc2c1sc1nc(C)cc(C)c12	0.3	2.5	-26.3	/	3.5	11.6	/	/
O=C(OCc1nc2ccc(Cl)cc2n1CCO)c1ccccc1	-1.5	5.6	/	-5.3	/	/	/	/
CC(=O)N1CCc2cc(S(=O)(=O)NC(Cc3ccccc3)C(=O)Nc3cc(C)ccn3)ccc21 (stereo not drawn)	-2.1	28.6*	-2.5	1.3	-0.2	-7.0	3.1	3.0
COc1cccc(-n2nnnc2S(C)(=O)=O)c1	-3.3	33.0*	16.6	1.3	0.2	-7.3	54.9*	58.1*
Cc1sc2ncnc(NCCc3ccc(S(N)(=O)=O)cc3)c2c1C	1.9	36.7*	62.8*	0.2	/	-1.0	47.2*	7.7
C=C1C(=O)[C@@]23[C@H](O)C[C@@H]4C(C)(C)CC[C@H](O)[C@@]4(C)[C@@H]2CC[C@@H]1[C@H]3O	-0.2	38.0*	/	/	/	/	38.2*	58.0*
c1cnc(N2CCN(c3nc4ccccc4n4cnnc34)CC2)nc1	-1.8	-8.3	-27.3	-1.2	11.2	15.9	/	/
Cc1cccc(NC(=O)c2cc(-c3ccc(C)s3)nc3ccccc23)n1	-1.6	17.4	/	-4.8	/	/	/	/
SMILES	GALR2 ag	GALR2 antag	S1P2 antag	Phagocytosis inh	Candida biofilm	S1P2 agonist	GALR2 ant conf	BLA inhib ctr
COc1cccc(Oc2nnnn2-c2ccccc2)c1	-1.8	0.2	-17.9	-0.4	5.4	-2.4	/	/
O=C(NCc1ccncc1)C(=O)NCC1OCCCN1S(=O)(=O)c1ccccc1 (stereo not drawn)	-0.7	1.5	/	-6.4	/	/	/	/
N#CC(C#N)=C1C=CC=CN1/C(=C\c1ccco1)C(=O)c1ccc(-c2ccccc2)cc1	0.2	28.2*	/	-0.9	/	/	40.9*	33.3*
O=C(Cn1c(COc2ccccc2)nc2ccccc21)Nc1cc(Cl)cc(Cl)c1	1.9	-6.4	/	-8.3	/	/	/	/
O=C(NCCN1CCN(Cc2ccccc2)CC1)C1CC(=O)N(C2CCCC2)C1 (stereo not drawn)	-1.1	-8.1	0.8	/	9.9	-0.9	/	/
CCOC(=O)C(=Cc1cc(=O)c(OC)co1)C(=O)OCC	-2.2	40.7*	/	-1.8	/	/	67.4*	57.9*
C#CC(=O)N(c1cccc(OC)c1)C(C(=O)NC1CCCC1)c1cccs1 (stereo not drawn)	-1.7	62.4*	40.9	47.2*	/	-8.2	71.7*	57.5*
COCCCN(C(=O)c1ccco1)c1nc(-c2cc(OC)ccc2OC)cs1	-0.8	84.6*	-2.8	-1.1	1.9	-1.9	4.8	11.7
CC(C)(C)C(=O)/C(=C\c1ccc([N+](=O)[O-])cc1)n1cncn1	1.4	55.9*	66.2*	/	9.4	-9.4	72.6*	56.8*
Cn1nc(C(C)(C)C)cc1C(=O)NCc1ccc(N2CCCC2=O)cc1	-1.6	44.8*	/	-1.3	4.3	/	39.3*	8.9
CCOC(=O)c1c(C)n(C)c2cc(-c3cccc(C(F)(F)F)c3)c(O)cc12	-0.4	6.0	/	-1.5	/	/	/	/
Cc1ccc(C(=O)NCCc2nnc3ccc(SCC(=O)Nc4ccccc4C)nn23)cc1	-2.2	1.4	/	-4.0	/	/	/	/
CCOC(=O)c1sc2nc(NC(=O)C(C)(C)C)sc2c1C	0.6	2.1	30.8	-0.5	4.3	-4.1	/	/
Cc1ccc(S(=O)(=O)NC(C(=O)Oc2ccc3c(C(F)(F)F)cc(=O)oc3c2)c2ccccc2)cc1 (stereo not drawn)	-0.1	34.8*	/	4.0	/	/	25.3	30.8*
COc1ccc(C(=O)Nc2cccc(/C(C)=N/NC(=O)c3ccc([N+](=O)[O-])cc3)c2)cc1OC	-1.4	1.7	-14.7	/	/	-2.8	/	/
CC1=C(C)CS(=O)N(c2ccc(S(N)(=O)=O)cc2)C1 (stereo not drawn)	-1.1	29.6*	-0.3	-1.0	1.8	-1.2	27.8*	10.6
CCN(CC)CC(=O)N1c2ccccc2Sc2ccc(Cl)cc21	-0.9	28.8*	8.0	/	3.6	-6.2	16.0	6.9
O=C(c1ccccc1C(F)(F)F)N1CCN(S(=O)(=O)c2ccccc2)CC1	-2.3	-6.6	-12.8	2.0	-7.0	-3.4	/	/
Clc1ccc(OCCN2CCN(c3ncnc4sccc34)CC2)cc1	0.0	40.2*	/	-1.0	/	/	48.8*	13.6
Cc1ccc(S(=O)(=O)/N=C2/C=C(Sc3ncn[nH]3)C(=O)c3ccccc32)c(C)c1	-1.1	27.1*	/	-7.0	/	/	15.6	26.7
COc1ccc(NC(=O)/C(Cl)=C(/Cl)S(=O)(=O)Cc2ccccc2)cn1	-2.3	81.7*	104.0*	/	5.1	-10.3	92.0*	92.0*
CCOc1ccc2c(c1)C(C)=CC(C)(C)N2C(=O)Nc1ccccc1	-1.4	28.7*	5.0	-0.5	5.4	0.7	7.8	4.8

From PubChem
